A short description of assay [1]: growth inhibition of DIPG glioma cells, dose response, cell-based, SU-DIPG-XIII, MIPE4.0, CellTiter-Glo, qHTS (AID 1347061; cut-off not given, nearly all actives have AC50 up to about 37 µM;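 further: cells exposed to compound for 48 hours before readout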). As to conditions: SU-DIPG-XIII viability, CellTiter-Glo ATP luminescence. In general terms: ATP-based viability assays read luminescence as a measure of living cells.
Assay [2] in a line: growth inhibition of DIPG glioma cells, dose response, cell-based, JHH-DIPG-1, MIPE4.0, CellTiter-Glo, qHTS (AID 1347062; cut-off not given, nearly all actives have AC50 up to about 27 µM;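 on AC50: cells exposed to compound for two days before readout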). To be noted: JHH-DIPG-1 viability, CellTiter-Glo ATP luminescence.
Assay [3] can be described thus: growth inhibition of DIPG glioma cells, dose response, cell-based, SU-DIPG-IV, MIPE4.0, CellTiter-Glo, qHTS (AID 1347063; cut-off not given, nearly all actives have AC50 up to about 30 µM;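 further: compound exposure lasted 48 hours before the viability readout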). To be noted: SU-DIPG-IV viability, CellTiter-Glo ATP luminescence.
Assay [4] can be described thus: growth inhibition of DIPG glioma cells, dose response, cell-based, SU-DIPG-XIII, MIPE5.0, CellTiter-Glo, qHTS (AID 1347064; cut-off not given, nearly all actives have AC50 up to about 23 µM;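 on AC50: cells exposed to compound for 48 hours before the viability read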). As to conditions: SU-DIPG-XIII viability, CellTiter-Glo ATP luminescence.
A short description of assay [5]: viability loss in pontine glioma line – cell-based, SU-DIPG-XXV, MIPE5.0, CellTiter-Glo, qHTS, dose response (AID 1347065; cut-off not given, nearly all actives have AC50 up to about 26 µM;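 further: cells exposed to compound for 48 hours before ATP readout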). As to conditions: CellTiter-Glo ATP luminescence.
A short description of assay [6]: JHH-DIPG-1 glioma cell viability, MIPE5.0 library, CellTiter-Glo luminescence, qHTS (AID 1347067; cut-off not given, nearly all actives have AC50 up to about 26 µM;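 further: cells exposed to compound for 48 hours before readout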). As to conditions: JHH-DIPG-1 glioma viability, CellTiter-Glo ATP luminescence.
A short description of assay [7]: SU-DIPG-XXV glioma cell viability, MIPE5.0 library, qHTS (AID 1347068; cut-off not given, nearly all actives have IC50 up to about 30 µM;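 on IC50: cells exposed to compound for 48 hours before viability readout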). (In qHTS, concentration-response curves come from the screen itself.)
Assay [8] in a line: SU-DIPG-VI glioma cell viability, MIPE4.0 library, CellTiter-Glo luminescence, qHTS (AID 1347066; cut-off not given, nearly all actives have AC50 up to about 30 µM;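 further: cells exposed to compound for 48 hours before readout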). As to conditions: CellTiter-Glo ATP luminescence.
The nature of assay [9]: sensitizers of A549 cells to miR-34 induction, primary screen, imaging, A549 dox-inducible miR-34, nuclei and caspase counts (AID 1347080;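 active means compounds whose cell count with miR-34 switched on is under 0.7 times the count with it off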). As to conditions: A549 miR-34 inducible, Hoechst nuclei count, 48 h.
Assay [10] in a line: survival rescue of mitochondrial mutant cells in low glucose, primary screen, MELAS cybrids, Rieske KO mouse fibroblasts, CellTiter-Glo (AID 1508586;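 active means mean z-score across replicates of 1.96 or higher in either the MELAS or the Rieske mutant cell line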;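 further: z relative to plate mean and SD of compound and empty wells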).
Assay [11] is described as follows: growth inhibition of DIPG glioma cells, dose response, cell-based, SU-DIPG-XVII, MIPE5.0, CellTiter-Glo, qHTS (AID 1347060; cut-off not given, nearly all actives have AC50 up to about 26 µM;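 further: cells exposed to compound for 48 hours before viability readout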). As to conditions: SU-DIPG-XVII viability, CellTiter-Glo ATP luminescence.
A short description of assay [12]: ovarian cancer cell viability with rucaparib, profiling panel, oncology-focused library, rucaparib conditional (AID 1508598). As to conditions: patient-derived ovarian cancer cells, CellTiter-Glo viability, 144 h, stronger effect = lower value.

Records with an inconclusive call do not appear. The source made the active and inactive calls.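 How the source made its calls, unless noted: active means normalized viability below 100% at a tested concentration; inactive means the rest.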

The term AC50 denotes the concentration giving half of the maximal activity seen. For the compound `CCOC(=O)[C@@H](N)CCC(=O)N[C@@H](CSCc1ccccc1)C(=O)N[C@@H](C(=O)OCC)c1ccccc1`, the call in [1], in assay [2], in assay [3] and in assay [7] was inactive. Also, the AC50 in assay [4] is 18.6 µM (active); in assay [5], 26.3 µM (active); in assay [6], 23.5 µM (active).

As for `O=C(CC12CC3CC(CC(C3)C1)C2)Nc1cccc2nc(NCCNCCO)ccc12`, the AC50 in assay [1] is 14.8 µM (active); in assay [2], 20.9 µM (active); in assay [3] it was 10.5 µM (active). Moreover, in [4], the outcome was inactive.

With `O=S(=O)(N=Cc1c(O)ccc2ccccc12)c1cccs1`, the compound was classed as inactive in assay [1] and in assay [2]. For the same compound, the AC50 in [3] was 9.35 µM (active).

For `CCOC(=O)N1CCN(/[N+]([O-])=N/Oc2ccc([N+](=O)[O-])cc2C#N)CC1`, the call in [1] was inactive. In [2], the AC50 was 1.32 µM (active).

For the compound `C[C@@H]1C(=O)O[C@H]2CC34[C@H]5C[C@@H](C(C)(C)C)C36[C@@H](OC(=O)[C@@H]6O)O[C@@]4(C(=O)O5)[C@]21O` (some centres undefined), the compound was called inactive in assay [1], in assay [2], in assay [3], in assay [4], in assay [5] and in assay [8]. Besides, in assay [6], the call was inactive.

In general, IC50 refers to the concentration at which inhibition is half-maximal. On to `Nc1ncnc2c1c(-c1cccc(OCc3ccccc3)c1)cn2C1CC(CN2CCCC2)C1` (centres undefined), for which the AC50 in [1] was 16.6 µM (active); in assay [2], 20.9 µM (active); in assay [3], 20.9 µM (active); in assay [4] it was 1.18 µM (active); in [5], 0.934 µM (active); in [8], 1.18 µM (active). Besides, the half-maximal activity concentration (AC50) in [6] is 18.6 µM (active). In addition, the IC50 in assay [7] is 4.68 µM (active). In addition, the fold change in assay [9] (stronger effect = lower value, cell number ratio, induced over uninduced) was 1.06 (inactive); in [9] (measured here: relative caspase fold change +Dox/-Dox), 0.675. Moreover, the cell count amounted to 1510 in [9] (measured here: total cells with miR-34 induction, stronger effect = lower value) and 1430 in [9] (measured here: total cells without miR-34 induction). Moreover, the z-score is -0.449 (inactive) in assay [10] (MELAS cybrid survival, CellTiter-Glo 48 h, stronger effect = higher value) and 0.635 in [10] (Rieske KO mouse fibroblast survival, CellTiter-Glo 72 h).

With `C[C@@]12C(=O)OC(=O)[C@@]1(C)C1CCC2O1`, the AC50 in assay [1] was 1.66 µM (active); in assay [2], 2.64 µM (active); in [3] it was 1.48 µM (active).

By viability is commonly meant a read-out of living cells in per cent, often relative to untreated cells. Consider `Cc1cc2c(F)c(Oc3ncnn4cc(OC[C@@H](C)O)c(C)c34)ccc2[nH]1`, for which, in assay [11], the concentration at half-maximal activity (AC50) is 14.8 µM (active). Moreover, the half-maximal inhibitory concentration (IC50) in assay [7] was 14.8 µM (active). For the same compound, the viability in [12] (at 0.000305 µM, OCI-C5x cells, with rucaparib 10 µM, 100% = cells with rucaparib alone) was 117% (inactive); in assay [12] (at 0.000305 µM, OCI-C5x cells, without rucaparib) it was 131% (inactive); in [12] (at 0.000305 µM, OCI-P5x cells, with rucaparib 20 µM, 100% = cells with rucaparib alone), 112% (inactive); in assay [12] (at 0.000305 µM, OCI-P5x cells, without rucaparib) it was 105% (inactive); in [12] (at 0.00122 µM, OCI-C5x cells, with rucaparib 10 µM, 100% = cells with rucaparib alone), 131% (inactive); in [12] (at 0.00122 µM, OCI-C5x cells, without rucaparib), 128% (inactive). The viability in assay [12] (at 0.00122 µM, OCI-P5x cells, with rucaparib 20 µM, 100% = cells with rucaparib alone) was 112% (inactive); in [12] (at 0.00122 µM, OCI-P5x cells, without rucaparib), 109% (inactive); in assay [12] (at 0.00488 µM, OCI-C5x cells, with rucaparib 10 µM, 100% = cells with rucaparib alone), 125% (inactive); in assay [12] (at 0.00488 µM, OCI-C5x cells, without rucaparib) it was 126% (inactive); in assay [12] (at 0.00488 µM, OCI-P5x cells, with rucaparib 20 µM, 100% = cells with rucaparib alone), 108% (inactive); in assay [12] (at 0.00488 µM, OCI-P5x cells, without rucaparib) it was 99.9% (active). Further, the viability in [12] (at 0.0195 µM, OCI-C5x cells, with rucaparib 10 µM, 100% = cells with rucaparib alone) is 111% (inactive); in [12] (at 0.0195 µM, OCI-C5x cells, without rucaparib), 124% (inactive); in assay [12] (at 0.0195 µM, OCI-P5x cells, with rucaparib 20 µM, 100% = cells with rucaparib alone) it was 110% (inactive); in assay [12] (at 0.0195 µM, OCI-P5x cells, without rucaparib), 102% (inactive); in assay [12] (at 0.0781 µM, OCI-C5x cells, with rucaparib 10 µM, 100% = cells with rucaparib alone), 123% (inactive); in assay [12] (at 0.0781 µM, OCI-C5x cells, without rucaparib) it was 141% (inactive). For the same compound, the viability in assay [12] (at 0.0781 µM, OCI-P5x cells, with rucaparib 20 µM, 100% = cells with rucaparib alone) is 99% (active); in [12] (at 0.0781 µM, OCI-P5x cells, without rucaparib) it was 108% (inactive); in assay [12] (at 0.313 µM, OCI-C5x cells, with rucaparib 10 µM, 100% = cells with rucaparib alone), 122% (inactive); in [12] (at 0.313 µM, OCI-C5x cells, without rucaparib), 129% (inactive); in assay [12] (at 0.313 µM, OCI-P5x cells, with rucaparib 20 µM, 100% = cells with rucaparib alone) it was 113% (inactive); in assay [12] (at 0.313 µM, OCI-P5x cells, without rucaparib), 106% (inactive). Also, the viability in [12] (at 1.25 µM, OCI-C5x cells, with rucaparib 10 µM, 100% = cells with rucaparib alone) is 117% (inactive); in assay [12] (at 1.25 µM, OCI-C5x cells, without rucaparib), 135% (inactive); in assay [12] (at 1.25 µM, OCI-P5x cells, with rucaparib 20 µM, 100% = cells with rucaparib alone) it was 109% (inactive); in assay [12] (at 1.25 µM, OCI-P5x cells, without rucaparib) it was 102% (inactive); in assay [12] (at 5 µM, OCI-C5x cells, with rucaparib 10 µM, 100% = cells with rucaparib alone), 122% (inactive); in [12] (at 5 µM, OCI-C5x cells, without rucaparib) it was 139% (inactive). In addition, the viability is 109% (inactive) in assay [12] (at 5 µM, OCI-P5x cells, with rucaparib 20 µM, 100% = cells with rucaparib alone) and 97.4% (active) in assay [12] (at 5 µM, OCI-P5x cells, without rucaparib).

Values taken from PubChem BioAssay.
